hcDAF12 agonist = H. contortus DAF-12 activation, primary screen. HEK293 hcDAF-12 lit1-tk-luc reporter, luminescence; 0% DMSO, 100% Δ7-dafachronic acid. activation, % at 6.8 µM. 370,000 tested, 1.4% active;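 active means activation above the mean of all tested compounds plus 3 SD, cut at about 5.5% in these data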
DAX1 inh-1 = NR0B1 (DAX1) inhibition | P51843 | HEK293 Gal4-DAX1 luciferase reporter, luminescence | inhibition, % at 6.75 µM | 340,000 tested, 0.99% active;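 active means inhibition above the mean over all tested compounds plus 3 SD, cut at about 4.2% in these data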;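 further: inhibition shows as a rise in luminescence from relieved DAX1 repression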
Target sequence (P51843 207-470 limits assumed): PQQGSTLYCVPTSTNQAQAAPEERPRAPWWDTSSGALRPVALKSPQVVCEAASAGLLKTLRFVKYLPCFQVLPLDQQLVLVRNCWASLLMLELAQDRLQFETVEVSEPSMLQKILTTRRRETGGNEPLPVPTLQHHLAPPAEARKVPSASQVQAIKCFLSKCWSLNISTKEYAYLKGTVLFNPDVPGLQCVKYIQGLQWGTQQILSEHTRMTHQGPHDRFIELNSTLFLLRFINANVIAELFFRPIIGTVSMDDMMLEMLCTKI
ssDAF-12 act = activators of S. stercoralis DAF-12 nuclear receptor | HEK293 ssDAF-12/GRIP1 lit1-tk-luc reporter, luminescence; % of 3 µM dafachronic acid response | activation, % at 6.8 µM | 370,000 tested, 1% active | AID 652126;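 active means activation above the mean over all tested compounds plus 3 SD, cut at about 0.9% in these data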
DAX1 inh-2 = blocks DAX1 repression of SF-1 activated StAR promoter. 370,000 tested, 1.1% active. HEK293T StAR-luciferase reporter, SF-1/DAX-1 repression relief. AID 652010. inhibition, % at 6.8 µM;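 active means inhibition above the mean over all tested compounds plus 3 SD, cut at about 3.6% in these data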;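 further: higher inhibition means more luminescence from relief of DAX-1 repression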
hgDAF12 agonist = activates the H. glycines DAF-12 receptor ligand-binding domain. HEK293 GAL4-hgDAF12 UAS-luciferase reporter, agonist luminescence; normalized to butyrate control. activation, % at 6.8 µM. 370,000 tested, 1.8% active. AID 687014;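 active means activation above a cutoff set at the mean of all screened compounds plus 3 SD, cut at about 10% in these data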
DAX1 inh confirm = confirmation of human DAX1 (NR0B1) inhibitors | AID 652134 | shares compounds with DAX1 inh-2 | HEK293T StAR-promoter luciferase reporter, SF-1/DAX-1 repression | inhibition, % at 6.8 µM | 2,400 tested, 87% active;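 active means inhibition above the average of every tested compound plus 3 SD, cut at about 3.8% in these data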;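 further: active compounds raise luminescence by relieving repression of the StAR reporter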
Target sequence (P51843 whole entry, looked up): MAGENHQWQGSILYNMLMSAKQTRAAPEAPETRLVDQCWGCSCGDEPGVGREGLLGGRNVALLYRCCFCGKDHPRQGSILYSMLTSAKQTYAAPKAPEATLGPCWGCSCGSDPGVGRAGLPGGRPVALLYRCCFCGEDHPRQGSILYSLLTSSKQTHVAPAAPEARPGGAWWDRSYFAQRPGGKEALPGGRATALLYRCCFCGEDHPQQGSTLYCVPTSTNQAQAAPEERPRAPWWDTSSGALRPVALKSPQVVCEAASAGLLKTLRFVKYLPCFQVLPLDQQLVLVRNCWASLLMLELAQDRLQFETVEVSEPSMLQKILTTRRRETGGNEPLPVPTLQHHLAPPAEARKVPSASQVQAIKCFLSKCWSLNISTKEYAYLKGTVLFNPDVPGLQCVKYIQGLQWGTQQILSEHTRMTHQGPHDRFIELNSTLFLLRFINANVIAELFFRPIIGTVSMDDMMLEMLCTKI
SF1 mutant ctr = counter-screen for DAX1 inhibitors: nonselective inhibitors with SF-1 AF2 mutant | shares compounds with DAX1 inh-2 | HEK293 StAR-luciferase, luminescence | inhibition, % at 6.8 µM | 2,400 tested, 78% active | AID 652136;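 active means inhibition above the mean of all tested compounds plus 3 SD, cut at about 3% in these data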
LXRb hcDAF ctr = counter-screen for hcDAF-12 agonists: agonists of human LXR-beta; shares compounds with hcDAF12 agonist; HEK293 Gal4-LXR tk-luc reporter, luminescence, 24 h; normalized: DMSO 0%, positive control 100%; activation, % at 6.8 µM; 3,400 tested, under 10 active;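 active means mean percent activation of the reporter above a cutoff set as the average over tested compounds plus their standard deviation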
hcDAF12 ag = hcDAF-12 agonism, confirmation assay; 3,400 tested, 61% active; HEK293 hcDAF-12 lit1-tk-luc reporter, luminescence; % of Δ7-dafachronic acid response; AID 743032; shares compounds with hcDAF12 agonist; activation, % at 6.8 µM;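 active means mean activation across triplicate tests above the threshold derived from the earlier primary screen, cut at about 5.5% in these data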
hgDAF12 ag = confirmation of H. glycines DAF-12 agonists | shares compounds with hgDAF12 agonist | HEK293 GAL4-hgDAF12 luciferase reporter, agonist mode; percent of butyrate response | activation, % at 6.8 µM | 3,300 tested, 80% active;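 active means mean activation over triplicate wells above the hit cutoff derived from the earlier primary screen, cut at about 11% in these data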
LXRb DAF12 ctr = activates human LXR-beta, counter-screen for DAF-12 agonists. HEK293 Gal4-LXR luciferase reporter, 24 h. shares compounds with hgDAF12 agonist. activation, % at 6.8 µM. 3,300 tested, under 10 active;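 active means mean activation of the triplicate above a set limit carried over from the primary screen, none filed active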
Large screens that a line does not name were inactive (follow-up assays come after a bar, where shown). Compounds with a hit are over-represented: about 4.1% of the library has one in this group of screens.

C(=Cc1cnc2ccccc2n1)c1ccc2c(c1)OCO2	none
O=C1Nc2ccccc2SC1=Cc1ccccc1	none
C[C@H]1[C@H](N(C)C)CC[C@@]23CCCN2C(=O)CCC[C@@H]13	none (no result: DAX1 inh-1, DAX1 inh-2)
Cc1ccc(NC(=O)CSc2nccn2Cc2ccco2)c(C)c1	hcDAF12 agonist 7.2, DAX1 inh-2 6.3, hgDAF12 agonist 13.6 | DAX1 inh confirm 7.8 | SF1 mutant ctr 3.2 | LXRb hcDAF ctr inactive | hcDAF12 ag 7.0 | hgDAF12 ag 13.7 | LXRb DAF12 ctr inactive
Cc1nc(-c2ccc(NC(=O)c3ccco3)cc2)cs1	none
Cc1csc(NC(=O)c2ccc(COc3ccccc3F)o2)n1	none (no result: DAX1 inh-1)
CC(=O)c1ccc(NS(=O)(=O)c2ccc(N/C=C/C(=O)c3ccc(F)cc3)cc2)cc1	none
N#C/C(=C/c1ccco1)c1nc2ccccc2s1	hcDAF12 agonist 19.7, ssDAF-12 act 4.0, DAX1 inh-2 4.8, hgDAF12 agonist 16.0 | DAX1 inh confirm 12.0 | SF1 mutant ctr 7.7 | LXRb hcDAF ctr inactive | hcDAF12 ag 14.3 | hgDAF12 ag 21.8 | LXRb DAF12 ctr inactive
O=C1CSC(=S)N1c1cccc(F)c1	none
CCC[C@H]1[C@@H](NC(=O)NCC)CC[C@@]23CCCN2C(=O)CCC[C@@H]13	none (no result: DAX1 inh-1, DAX1 inh-2)
O=C(Nc1cccc(F)c1)c1ccc(-n2cncn2)c2ccoc12	hcDAF12 agonist 9.4, DAX1 inh-2 9.0, hgDAF12 agonist 17.3 (no result: DAX1 inh-1) | DAX1 inh confirm 15.7 | SF1 mutant ctr 5.4 | LXRb hcDAF ctr inactive | hcDAF12 ag 9.5 | hgDAF12 ag 17.5 | LXRb DAF12 ctr inactive
Cc1cnc2nc(-c3ccccc3)ccc2c1	hcDAF12 agonist 6.8, ssDAF-12 act 1.0, DAX1 inh-2 8.2, hgDAF12 agonist 17 (no result: DAX1 inh-1) | DAX1 inh confirm 11 | SF1 mutant ctr 6.8 | LXRb hcDAF ctr inactive | hcDAF12 ag 6.6 | hgDAF12 ag 19 | LXRb DAF12 ctr inactive
Oc1cccc(-c2nc3ccccc3s2)c1	hcDAF12 agonist 21, ssDAF-12 act 3.6, DAX1 inh-2 5.3, hgDAF12 agonist 17 | DAX1 inh confirm 11 | SF1 mutant ctr 8.3 | LXRb hcDAF ctr inactive | hcDAF12 ag 16 | hgDAF12 ag 24 | LXRb DAF12 ctr inactive
O=C(Nc1ncccc1O)c1ccc(S(=O)(=O)Nc2ccccc2)cc1	hcDAF12 agonist 13, DAX1 inh-1 11, DAX1 inh-2 85, hgDAF12 agonist 85 | DAX1 inh confirm 112 | SF1 mutant ctr 58 | LXRb hcDAF ctr inactive | hcDAF12 ag 8.0 | hgDAF12 ag 81 | LXRb DAF12 ctr inactive
COc1ccc2nc(NC(=O)Nc3ccccc3)sc2c1	hcDAF12 agonist 8.1, DAX1 inh-2 11, hgDAF12 agonist 22 | DAX1 inh confirm 14 | SF1 mutant ctr 8.8 | LXRb hcDAF ctr inactive | hcDAF12 ag inactive | hgDAF12 ag 23 | LXRb DAF12 ctr inactive
CNc1nc(-c2c[nH]c3ccccc23)cs1	none
Cc1ccc(C(=O)n2nc(-c3ccccc3)nc2NCc2ccco2)cc1	none
Cc1nc(NC(=O)c2csc3ccccc23)sc1C	hcDAF12 agonist 13.2, ssDAF-12 act 1.5, DAX1 inh-2 5.1, hgDAF12 agonist 23.7 | DAX1 inh confirm 11.5 | SF1 mutant ctr 5.0 | LXRb hcDAF ctr inactive | hcDAF12 ag 9.7 | hgDAF12 ag 20.3 | LXRb DAF12 ctr inactive
COc1cc(C(=O)OCC(C)=O)ccc1OCc1c(C)noc1C	none
Cc1cc(N)n2nc(-c3ccccc3)cc2n1	hcDAF12 agonist 12, ssDAF-12 act 1.7, DAX1 inh-2 5.8, hgDAF12 agonist 20 | DAX1 inh confirm 16 | SF1 mutant ctr 8.2 | LXRb hcDAF ctr inactive | hcDAF12 ag 6.9 | hgDAF12 ag 19 | LXRb DAF12 ctr inactive
COc1ccc(-c2cn3cc(C)ccc3n2)cc1Br	hcDAF12 agonist 13.5, ssDAF-12 act 1.2, DAX1 inh-2 6.9, hgDAF12 agonist 19.7 | DAX1 inh confirm 18.8 | SF1 mutant ctr 8.2 | LXRb hcDAF ctr inactive | hcDAF12 ag 6.5 | hgDAF12 ag 20.3 | LXRb DAF12 ctr inactive
OCCCN1CCC2(CCC(c3ccccc3)CC2)C1 (configuration not stated)	none (no result: DAX1 inh-1)
CC(C)Cn1nc(NC(=O)c2ccco2)c2cc3ccccc3nc21	none
CN1CCN(C2=C(Cl)C(=O)N(CCc3ccccc3)C2=O)CC1	none
COc1ccc2c(C)cc(=O)oc2c1	none
CCCCNC(=O)Nc1nc2ccccc2s1	DAX1 inh-1 8.8, DAX1 inh-2 5.5, hgDAF12 agonist 14.6 | DAX1 inh confirm 10.5 | SF1 mutant ctr 4.8 | hgDAF12 ag 14.7 | LXRb DAF12 ctr inactive
C/C(CC(=O)Nc1ccc2c(c1)OCCO2)=N\NC(=O)c1ccccn1	hcDAF12 agonist 6.2, DAX1 inh-2 6.4, hgDAF12 agonist 15 | DAX1 inh confirm inactive | SF1 mutant ctr inactive | hgDAF12 ag inactive | LXRb DAF12 ctr inactive
CCCCc1c(-c2ccccc2OC)ncn1Cc1cc(F)ccc1F	none (no result: DAX1 inh-1)
CC(Cc1ccccc1)NC(=O)c1ccc([N+](=O)[O-])cc1 (configuration not stated)	hcDAF12 agonist 5.7, DAX1 inh-2 4.8, hgDAF12 agonist 14.1 | DAX1 inh confirm 14.3 | SF1 mutant ctr 8.9 | hgDAF12 ag 14.5 | LXRb DAF12 ctr inactive
COc1ccc(-c2cn3cc(C)ccc3n2)cc1OC	DAX1 inh-2 4.9, hgDAF12 agonist 19 | DAX1 inh confirm 12 | SF1 mutant ctr 6.6 | hgDAF12 ag 18 | LXRb DAF12 ctr inactive
Cc1cc(-c2n[nH]c(=S)n2N=Cc2c3ccccc3cc3ccccc23)n[nH]1	none (no result: DAX1 inh-1)

Compound activity: PubChem, The Scripps Research Institute Molecular Screening Center
